From PubChem BioAssay (Tox21)
Several values for one entry are separate records, joined by “and”; a condition that tells them apart may be missing. Equal values may be shown once. Inconclusive results are not listed. Activity calls are given as the source filed them. Unless noted, calls come from the whole dose curve; as a rule, active = well fitted curve in the direction sought with a large enough effect in the repeat runs; inconclusive = weak or mixed curves; inactive = no such curve, though single readings can be large; an effect the other way counts as inactive or inconclusive.

Experiments:
[1] = qHTS assay to identify small molecule antagonists of the glucocorticoid receptor (GR) signaling pathway - cell viability counter screen (AID 720693); note: nearly all actives have a fitted effect of over 55% in size
[2] = qHTS assay for identifying genotoxic compounds that show differential cytotoxicity against isogenic chicken DT40 cell lines with known DNA damage response pathways - Rev3 mutant cell line (AID 743014); note: nearly all actives have a fitted effect of over 55% in size; note: potency is the fitted concentration of half-maximal effect
[3] = qHTS assay for identifying genotoxic compounds that show differential cytotoxicity against isogenic chicken DT40 cell lines with known DNA damage response pathways - Rad54/Ku70 mutant cell line (AID 743015); note: nearly all actives have a fitted effect of over 60% in size; note: potency is the fitted concentration of half-maximal effect
[4] = qHTS assay to identify small molecule antagonists of the androgen receptor (AR) signaling pathway - cell viability counter screen (AID 743033; note: nearly all actives have a fitted effect of over 45% in size; note: potency is the fitted concentration of half-maximal effect)
[5] = target: Androgen receptor (Homo sapiens) (UniProt P10275); experiment: qHTS assay to identify small molecule agonists of the androgen receptor (AR) signaling pathway (AID 743036; active = well fitted activation curve with a large enough effect in the signal ratio in the repeat runs, with a control signal flat, not every such curve was filed as active; the % refers to the signal ratio; note: potency is the fitted concentration of half-maximal effect)
How it was run: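 Agonist activity was scored by beta-lactamase reporter fluorescence in stably transfected HEK293 cells exposed to compounds for 16 h at 37C and 5% CO2. Substrate loading took 2 h at room temperature.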

[6] = target: Androgen receptor (Homo sapiens) (UniProt P10275); experiment: qHTS assay to identify small molecule antagonists of the androgen receptor (AR) signaling pathway using the MDA cell line (AID 743042; note: nearly all actives have a fitted effect of over 55% in size)
How it was run: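 MDA-kb2 breast carcinoma cells carrying MMTV-luciferase (AR/GR responsive) were co-treated with compounds and the agonist R1881 for 16 h at 37C. Inhibition read as ONE-Glo luminescence; CellTiter-Fluor fluorescence measured in parallel for cytotoxicity.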

[7] = qHTS assay to identify small molecule antagonists of the androgen receptor (AR) signaling pathway using the MDA cell line - cell viability counter screen (AID 743041; note: nearly all actives have a fitted effect of over 45% in size; note: potency is the fitted concentration of half-maximal effect)
How it was run: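 Cytotoxicity counter screen: MDA-kb2 AR-luc cells, compound + R1881, 16 h, 37C, 0% CO2; CellTiter-Fluor added at 15.5 h, fluorescence read after 30 min.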

[8] = qHTS assay to identify small molecule antagonists of the thyroid receptor (TR) signaling pathway - cell viability counter screen (AID 743064); note: nearly all actives have a fitted effect of over 50% in size; note: potency is the fitted concentration of half-maximal effect
How it was run: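 Same-well viability check: GH3.TRE-Luc cells stimulated with 1 nM T3 alongside test compound for 23.5 h, followed by CellTiter-Fluor fluorescence.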

[9] = target: Androgen receptor (Homo sapiens) (UniProt P10275); experiment: qHTS assay to identify small molecule antagonists of the androgen receptor (AR) signaling pathway (AID 743035; active = well fitted inhibition curve with a large enough effect in the signal ratio in the repeat runs, not every such curve was filed as active; the % refers to the signal ratio)
How it was run: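 R1881 agonist challenge of a HEK293 UAS-beta-lactamase AR reporter line in the presence of compound (16 h, 37C); signal taken as FRET fluorescence after 2 h with LiveBLAzer B/G substrate at room temperature.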

[10] = qHTS assay for identifying genotoxic compounds that show differential cytotoxicity against isogenic chicken DT40 cell lines with known DNA damage response pathways - wild type cell line (AID 743012); note: nearly all actives have a fitted effect of over 60% in size; note: potency is the fitted concentration of half-maximal effect
How it was run: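 Endpoint: CellTiter-Glo luminescence, 30 min RT. Cells: wild type DT40, 300/well. Exposure: compounds in DMSO, 40 h, 37 C/5% CO2, after ~0.5 h pre-incubation.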
% is set by controls: 0 for no effect and ±100 for the full control effect.

Sequence of Androgen receptor (Homo sapiens) (P10275 whole entry, looked up): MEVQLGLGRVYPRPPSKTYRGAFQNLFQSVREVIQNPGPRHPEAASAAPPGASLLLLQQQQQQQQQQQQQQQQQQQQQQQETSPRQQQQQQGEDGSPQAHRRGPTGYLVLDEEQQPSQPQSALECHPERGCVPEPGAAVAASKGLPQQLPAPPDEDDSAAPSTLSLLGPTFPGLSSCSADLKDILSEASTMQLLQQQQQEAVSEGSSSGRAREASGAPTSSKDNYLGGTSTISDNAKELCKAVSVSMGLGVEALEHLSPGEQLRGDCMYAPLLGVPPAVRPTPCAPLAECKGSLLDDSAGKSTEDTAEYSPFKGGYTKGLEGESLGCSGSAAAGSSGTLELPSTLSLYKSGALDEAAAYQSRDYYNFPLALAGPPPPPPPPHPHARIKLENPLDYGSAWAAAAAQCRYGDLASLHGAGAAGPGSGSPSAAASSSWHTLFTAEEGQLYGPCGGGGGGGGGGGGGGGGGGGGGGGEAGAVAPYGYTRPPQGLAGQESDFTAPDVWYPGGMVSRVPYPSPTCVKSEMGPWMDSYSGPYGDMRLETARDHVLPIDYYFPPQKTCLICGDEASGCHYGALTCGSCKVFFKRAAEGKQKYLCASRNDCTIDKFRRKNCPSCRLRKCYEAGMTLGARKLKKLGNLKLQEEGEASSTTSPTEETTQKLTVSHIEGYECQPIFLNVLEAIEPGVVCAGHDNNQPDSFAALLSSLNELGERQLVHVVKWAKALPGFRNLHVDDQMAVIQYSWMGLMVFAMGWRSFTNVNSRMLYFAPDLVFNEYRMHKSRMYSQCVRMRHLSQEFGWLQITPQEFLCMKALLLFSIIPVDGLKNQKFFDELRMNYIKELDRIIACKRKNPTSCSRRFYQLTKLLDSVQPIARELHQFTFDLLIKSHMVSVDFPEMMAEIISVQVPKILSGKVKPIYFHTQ

O=S(=O)(O)c1ccc(Nc2nc(Nc3ccc(/C=C/c4ccc(Nc5nc(Nc6ccc(S(=O)(=O)O)cc6)nc(N(CCO)CCO)n5)cc4S(=O)(=O)O)c(S(=O)(=O)O)c3)nc(N(CCO)CCO)n2)cc1
active: Potency [5] 33.1 µM
inactive: Potency [1] | Potency [2] | Potency [3] | Potency [4] | Potency [6]

CCCNCCC
inactive: Potency [1] | Potency [2] | Potency [3] | Potency [7] | Potency [8]

CN(C)Cc1ccccc1O
inactive: Potency [1] | Potency [2] | Potency [3] | Potency [4] | Potency [9] | Potency [5] | Potency [7] | Potency [6] | Potency [8]

CCC(C)(CCC(C)C)C(=O)[O][Sn]([CH3])([CH3])[O]C(=O)C(C)(CC)CCC(C)C (stereo unspecified)
active: Potency [10] 54.5 µM
inactive: Potency [1] | Potency [3] | Potency [7]

c1ccc(SSc2ccccc2)cc1
active: Potency [2] 27.5 µM
inactive: Potency [1] | Potency [4] | Potency [7] | Potency [8]

CC[C@H](C)COC(=O)/C=C/c1ccc(N=Cc2ccc(OC)cc2)cc1
active: Potency [2] 61 µM
inactive: Potency [1] | Potency [7]

CC(C)(C)CC(C)(C)c1ccc(Nc2ccc(C(C)(C)CC(C)(C)C)cc2)cc1
inactive: viability change, negative = cytotoxic [1] -8.5% [at 7.04 µM] | activity, negative = cytotoxicity [2] 3.12% [at 8.53 µM] | activity change, negative = cytotoxicity [4] 1.05% [at 7.04 µM] | viability change, negative = cytotoxic [7] -4.37% [at 8.47 µM] | activity change, negative = cytotoxic [8] 10.6% [at 8.44 µM]

CCCCCC(C)OC(=O)COc1ccc(Cl)c2cccnc12 (stereo unspecified)
inactive: Potency [1] | Potency [2] | Potency [7]

CCC(=O)C(=O)CC
inactive: Potency [1] | Potency [7]
active: Potency [2] 28.5 µM

O=C(Nc1ccc2c(O)c(N=Nc3ccc(N=Nc4ccc(S(=O)(=O)O)cc4)cc3)c(S(=O)(=O)O)cc2c1)c1ccccc1
active: Potency [7] 24.3 µM | Potency [8] 30.6 µM
inactive: Potency [1] | Potency [10] | Potency [4]

Nc1ccc(NCCO)c([N+](=O)[O-])c1
active: Potency [8] 54.5 µM
inactive: Potency [1] | Potency [10] | Potency [3]

COC(=O)c1ccccc1OC
inactive: Potency [1] | Potency [2] | Potency [3] | Potency [4] | Potency [7] | Potency [8]

Cc1cc(C(C)(C)C)c(O)c(C)c1Cn1c(=O)n(Cc2c(C)cc(C(C)(C)C)c(O)c2C)c(=O)n(Cc2c(C)cc(C(C)(C)C)c(O)c2C)c1=O
inactive: Potency [1] | Potency [2] | Potency [3] | Potency [4] | Potency [7] | Potency [8]

CCOC(=O)NNc1ccc(N(CC)CC(C)O)nn1 (stereo unspecified)
active: Potency [2] 23.7 µM
inactive: Potency [1] | Potency [4] | Potency [7] | Potency [8]

OC1CCCc2ccccc21 (stereo unspecified)
inactive: Potency [1] | Potency [10] | Potency [4] | Potency [7] | Potency [8]

CCCCCCCCCCCC(=O)OCC(C)OC(=O)CCCCC(=O)O (stereo unspecified)
inactive: Potency [1] | Potency [2] | Potency [4] | Potency [7] | Potency [8]

COc1cccc(OC)c1C(=O)O
inactive: Potency [1] | Potency [2] | Potency [3] | Potency [4] | Potency [7] | Potency [8]

Oc1ccccc1O
inactive: Potency [4] | Potency [7]
active: Potency [10] 24.6 µM and 30.6 µM | Potency [2] 19.6 µM and 54.5 µM | Potency [3] 12.3 µM and 27.3 µM | Potency [8] 17.4 µM and 15.4 µM

CCO[C@@H]1O[C@H](C(COCc2ccccc2)OCc2ccccc2)[C@H](OCc2ccccc2)[C@H]1O (stereo partly specified)
active: Potency [3] 14.3 µM
inactive: Potency [1] | Potency [4] | Potency [7] | Potency [8]

CCN(CC)c1ccc2c(-c3ccc(S(=O)(=O)O)cc3S(=O)(=O)[O-])c3ccc(=[N+](CC)CC)cc-3oc2c1
active: Potency [7] 11.2 µM | Potency [8] 8.91 µM
inactive: Potency [1] | Potency [9] | Potency [5]

O=C1c2ccccc2C(=O)N1SC1CCCCC1
active: Potency [10] 15.3 µM and 5.45 µM | Potency [2] 6.85 µM and 5.45 µM | Potency [4] 38.9 µM and 49 µM | Potency [8] 30.6 µM and 21.7 µM

S=c1nccc[nH]1
inactive: Potency [1] | Potency [4] | Potency [7] | Potency [8]

CCCCN(CCCC)CC(O)c1cc(Cl)cc2c1-c1ccc(Cl)cc1/C2=C/c1ccc(Cl)cc1 (stereo unspecified)
inactive: Potency [1] | Potency [4]

CN1CCN2c3ccccc3Cc3ccccc3C2C1 (stereo unspecified)
inactive: Potency [4]
active: Potency [10] 13.3 µM | Potency [2] 26.6 µM | Potency [3] 21.1 µM | Potency [8] 26.6 µM

CCCCCC/C=C\CCCCCCCC(=O)O
inactive: Potency [10] | Potency [2] | Potency [3] | Potency [4] | Potency [7]
